This is part of a sample that, as a whole, favours compounds with a hit. Of some 83,000 tested, about 20% had one in any assay.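 Single-concentration screen, 48 h exposure, 96-well plates. Endpoint: percent growth. Below 10 = active.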 Unmarked numbers belong to inactive results. The source made the active and inactive calls.
System: MDA-MB-468 breast
Assay: NCI-60 one-dose screen, 48 h (100 = growth as untreated, 0 = no growth, -100 = all killed)
Conditions: 10 µM unless noted

Going from `C(CCCC1=NCCO1)CCCC1=NCCO1` to `C=C1CC[C@@H]2[C@@](C)(CCC[C@]2(C)C(=O)O)[C@@H]1CC[C@H](CO)CCO`, the growth rises from 95% to 108%.

First: COC(=O)[C@@H]1CCCN1C(=O)[C@H]1CCCN1C(=O)[C@@H](Cc1c[nH]c2ccccc12)NC(=S)Nc1cc(C(F)(F)F)cc(C(F)(F)F)c1
Second: COC(=O)[C@@H]1[C@H]2C[C@H]3c4[nH]c5cc(OC)ccc5c4CCN3C[C@@H]2C[C@H](OC(=O)/C=C/c2ccnc(OC)c2)[C@H]1OC
The growth of the first is lower: 29.2% for the first, 76.9% for the second.

Going from `COc1ccc(NC(=O)C2CC3C=CC2C3)c([N+](=O)[O-])c1` (stereo unspecified) to `O=C1OC(=O)C2C3CC(c4ccccc43)C12` (stereo unspecified), the growth rises from 93.1% to 121%.

Going from `Cn1cc(CNc2nc3ccc(OC/C(=C/F)CN)cc3o2)ccc1=O` to `COCCNC(=O)Cc1cc(-c2ccc(Cl)cc2)n(-c2ccccc2)c1C`, the growth falls from 107% to 73%.

Compared with `Cc1ccc(C)c2c1sc1nc3nc4sc5ccccc5n4c(=N)c3c(=O)n12`, `COc1cc(-c2c3c(c(Br)n2Cc2ccccc2)-c2nc(N)sc2CC3)cc(OC)c1OC` is lower in growth: 88.7% for the first, 73.4% for the second.

Compared with `Nc1cc(O)cc2cccnc12`, `NS(=O)(=O)c1cc(C2(O)NC(=O)c3ccccc32)ccc1Cl` (stereo unspecified) is lower in growth: 109% for the first, 102% for the second.

First: CCc1ccccc1-n1c(-c2ccc(Cl)cc2)cc(-c2ccc(Cl)cc2)c(C#N)c1=O
Second: COc1cc(/C=C2\C(=O)Nc3ccccc32)ccc1OCc1ccc(F)cc1
The growth of the first is lower: 87.6% for the first, 102% for the second.

Compared with `OC(COc1ccccc1Cl)CN1CCN(c2ccc(Cl)cc2)CC1` (stereo unspecified), `C=CCn1c(SCC(=O)Nc2ccc(C(=O)/C=C/c3ccc(Cl)cc3)cc2)nnc1-c1cc(-c2ccccc2)nc2ccccc12` is lower in growth: 95.7% for the first, 61.6% for the second.

Compared with `CC(C)c1ncc([N+](=O)[O-])n1C`, `CC(=O)OCC(=O)[C@@]1(O)CC[C@H]2[C@@H]3CC(=C(Br)Br)C4=CC(=O)CC[C@]4(C)[C@H]3C(=O)C[C@@]21C` is lower in growth: 104% for the first, 79.1% for the second.

`COc1ccc2[nH]cc(-c3nonc3-c3c[nH]c4ccc(Br)cc34)c2c1` gave a growth of 77.8%.

For `Cc1cc2nc3ccc(N=Nc4ccc(N(C)C)cc4)cc3n(-c3ccccc3)c-2cc1=N`, the growth was -89.4% (active).
For `O=C1CCC/C=C\C[C@H]2C=CC(=O)/C2=C/C[C@H](C/C=C\CC(F)(F)F)O1`, the growth was -46.5% (active).
For `CN(C)CCCC1(c2ccc(F)cc2)OCc2cc(-c3ccc4cc[nH]c4c3)ccc21` (stereo unspecified), the growth was -27.1% (active).
For `CCN(CC)CCOCC[C@H]1CC[C@H]2[C@@H]3[C@H](C)Cc4cc(OS(N)(=O)=O)ccc4[C@H]3CC[C@]12C`, the growth was -87.2% (active).
With `CCN(C)S(=O)(=O)Nc1cccc(Nc2ncnc3cc(NC(=O)CCl)ccc23)c1Cl` the growth was 9.82% (active).
`Cc1ccc(C(=Nc2ccccc2)N=P(c2ccccc2)(c2ccccc2)c2ccccc2)cc1` was tested, and the growth was -83% (active).
For `COc1ccc2cc1Oc1ccc(cc1)C[C@H]1c3c(cc4c(c3Oc3cc5c(cc3OC)CCN(C)[C@@H]5C2)OCO4)CCN1C`, the growth was 7.08% (active).

Source: PubChem BioAssay (NCI)
